The campaign covered roughly 260,000 compounds. About 1,500 (0.58%) were called active. Another 5% or so got no clear call; they are omitted.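 How the source made its calls: active means inhibition above a set limit at one or more doses, reproduced on every date tested; inconclusive means results disagree between test dates, or hit never tested in dose response; inactive means the rest.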 These entries were drawn from the full list. Measured potencies and affinities stand elsewhere.
target: Virion infectivity factor (Human immunodeficiency virus type 1 group M subtype B (isolate BH10)) + Virion infectivity factor (Human immunodeficiency virus type 1 group M subtype B (isolate BRU/LAI)) + Virion infectivity factor (Human immunodeficiency virus type 1 group M subtype B (isolate PCV12)) + Virion infectivity factor (Human immunodeficiency virus type 1 group M subtype B (isolate HXB2)) + DNA dC->dU-editing enzyme APOBEC-3G (Homo sapiens) (UniProt P69720+P69721+P69722+P69723+Q9HC16); test: inhibitors of Vif binding to APOBEC3G peptide, primary screen, biochemical, TR-FRET, GST-Vif 1-94, biotin-A3G peptide, dose response retest (AID 1117319); settings: active compounds read high;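 further: Vif residues 1-94 fused to GST binding biotinylated APOBEC3G peptide 110-148; 0% = full assay without inhibitor and 100% = GST in place of GST-Vif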

inhibition, inactive:
Cc1ccc(CN(C)C(=O)CN2C(=O)NC3(CCCc4ccccc43)C2=O)c(C)c1 (stereo unspecified) -3.76%, CN(C)C(=O)CSc1nnc(Cc2ccccc2)n1Cc1ccco1 7.45%, O=C(Nc1cccc(-c2nnn(CC(=O)N3CCc4ccccc4C3)n2)c1)C1CCC1 -4.46%, CC(C)CC(=O)Nc1ccccc1-c1nnn(CC(=O)N2CCc3ccccc3C2)n1 10.6%, CC(=O)NCCOc1cccc2ccccc12 4.94%, CC(=O)NN1C(=O)/C(=C\c2ccc(C)cc2)SC1=S -1.41%, CC(=O)NN1C(=O)/C(=C\c2ccc(Cl)cc2)SC1=S 7.42%, CC(=O)NN1C(=O)/C(=C\c2ccccc2)SC1=S 1.87%, CC(=O)NN1C(=O)/C(=C/c2ccc(C(C)C)cc2)SC1=S -3.47%, O=C(c1nc(-c2ccccc2)n(-c2ccccc2)n1)N1CCCCCC1 2.5%, O=C(NNC(=O)c1cc(Cl)ccc1O)c1cccc(S(=O)(=O)N2CCOCC2)c1 4.69%, COc1cccc(C(=O)NCc2ccc(N3CCN(C(=O)OC(C)(C)C)CC3)cc2)c1 4.61%, CCN(CC)c1ccc(C(=O)Nn2cnc3ccccc3c2=O)cc1 -13%, CCNc1nc(-c2cc(C)n(Cc3ccco3)c2C)cs1 8.76%, Cc1cc(-c2csc(N)n2)c(C)n1Cc1ccco1 20.6%, Cc1ccccc1NS(=O)(=O)c1cc(C(=O)NCCSC2CCCCC2)ccc1C 4.25%, CCCCCCCCn1c2c(c(=N)c3ccccc31)CCC2 1.93%, Cc1cc(C)c2c(=O)[nH]c(=O)n(Cc3ccccc3)c2n1 11.8%, O=C1CN(/N=C/c2ccc([N+](=O)[O-])o2)C(=O)N1 6.04%, O=C1NC(=S)S/C1=C\c1cccc([N+](=O)[O-])c1 0.14%, CCC1(C)Cc2ccccc2-c2nc(NCCCO)n(-c3ccccc3)c(=O)c21 (stereo unspecified) -4.2%, CC(C)COC(=O)Nc1nnc(SCCOc2ccccc2)s1 -6.77%, O=C(c1cc2c(s1)-c1ccccc1OC2)N1CCN(c2ccccn2)CC1 -16.4%, CCOc1cc(C(=O)OCC(=O)Nc2cc(C)on2)cc(OCC)c1OCC -2.84%, Clc1ccc(OCc2nn3c(-c4ccco4)nnc3s2)cc1 2%, Clc1ccc(OCc2nn3c(-c4ccccc4)nnc3s2)c(Cl)c1 -0.95%, COc1ccc(CN(C)C2CCCCC2)c(C)c1C -2.5%, COc1ccccc1NC(=O)CSc1nnc(CC(=O)Nc2ccccc2C)n1C -12.1%, CCOc1cccc(N2C(=O)CC(N3CCN(c4nc5ccccc5s4)CC3)C2=O)c1 (stereo unspecified) -1.33%, O=C(N/N=C/c1ccc(O)c([N+](=O)[O-])c1)c1ccncc1 -22.5%, Clc1cccc(/C=N\Nc2nccs2)c1 -1.1%, COc1ccc(C(=O)NCc2ccncc2)cc1OC 24.8%, O=C(O)c1cc(N=Nc2c(O)[nH]c3ccc([N+](=O)[O-])cc23)ccc1Cl 10%, Cc1onc(-c2c(Cl)cccc2Cl)c1NC(=O)NNc1c(Cl)cncc1Cl -3.28%, CCOC=C1SC(=S)N(c2ccccc2OC)C1=O -1.46%, COc1ccccc1NC(=S)N1CCCCCC1 -0.41%, CC(=O)Nc1ccc(NC(=O)CCc2ccc(C)o2)cc1 3.07%, CCc1ccc(CCC(=O)Nc2ccc(S(N)(=O)=O)cc2)o1 68.2%, O=C(COC(=O)COc1cccc(Br)c1)NCc1ccc2c(c1)OCO2 -4.12%, CCOc1ncccc1C(=O)OCC(=O)c1c(N)n(C)c(=O)n(C)c1=O -0.62%, CCN(CC(=O)Nc1c(F)cccc1F)C(=O)c1c(-c2ccccc2Cl)noc1C 10.1%, C=CCn1c(COc2ccc(Cl)cc2)nnc1SCc1ccc(C#N)cc1 -5.86%, CCc1c(C)[nH]c2ccccc2c1=O 22.4%, Cc1[nH]c2ccccc2c1-c1nc2ccccc2[nH]1 24.1%, CCOc1ccc(CCNC(=O)CS(=O)Cc2nc(-c3ccc(C)cc3)oc2C)cc1 (stereo unspecified) 5.23%, COc1ccc(N2CCN(Cc3cc(=O)oc4cc(C)c(Cl)c(C)c34)CC2)cc1 4.75%, O=C(NCCc1ccccc1)C1CCN(S(=O)(=O)c2cccc3nonc23)CC1 -0.8%, O=C(NCCN1CCN(c2ccccc2)CC1)C1CCN(S(=O)(=O)c2cccc3nsnc23)CC1 -4.91%, Cc1cc(=O)[nH]c(SCCCOc2ccccc2Cl)n1 -1.03%, CCSc1n[nH]c2nc3c(c(=O)n12)C1(CCCCC1)Cc1ccccc1-3 -15.1%, CCN(CC)C(=O)CSc1nnc(-c2ccccn2)n1-c1ccccc1OC -5.38%, O=[N+]([O-])c1cc(Cc2ccccc2)cc(C=Nc2ccc(N3CCOCC3)cc2)c1O 23.6%, Oc1c(Br)cc(Cl)cc1C=Nc1ccc(N2CCOCC2)cc1 29.3%, COc1cccc(C(=O)Nc2ccc(NC(=O)c3ccco3)c(Cl)c2)c1 -3.2%, Cc1ccc(-c2cc(C(F)(F)F)n3nc(C(=O)Nc4ccon4)cc3n2)cc1C 10.8%, COc1ccc(/C=N/NC(=O)Cn2ccnc2C)cc1OC -2.05%, Cc1nccn1CC(=O)N/N=C/c1cccc(O)c1 2.96%, CNC(=O)C(=O)N/N=C/c1ccc(Br)cc1 17.2%, COc1ccc(NC(=O)COc2ccccc2Cl)cc1S(=O)(=O)N1CCCCC1 11.7%, O=C(CNS(=O)(=O)c1ccccc1Br)OCC(=O)N1CCc2ccccc21 4.27%, Cc1onc(-c2c(F)cccc2Cl)c1C(=O)N1CCOC12CCCCC2 -10.5%
